Rows were chosen to be rich in hits. Some 12% of all compounds tested hit in one or more screens of this group.
Shiga inhibitor = inhibitors of Shiga toxin in Vero cells | AID 2315 | Vero cells, Shiga toxin protein synthesis inhibition reporter | hit rate 9.2% among 290,000 | inhibition, % at 38.7 µM; in the data active = inhibition mostly above about 28%, no sharp cut-off; inactive = mostly below about 43%
NS1 function inh = influenza NS1 inhibition; Potency, µM (top dose mostly 46.1 µM); hit rate 0.4% among 270,000; AID 2326; note: actives are rising curves; nearly all actives have a fitted effect of over 50% in size
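Growth recovery, yeast-based: influenza A NS1 expressed in S. cerevisiae causes slow growth, and suppressors are detected by OD600. The parent strain without NS1 is used as positive control.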
CHX counter = affects cycloheximide protein synthesis inhibition readout, counter-screen | AID 2314 | cell reporter, cycloheximide protein synthesis inhibition counterscreen | hit rate 12% among 300,000 | max response, %; in the data active = max response mostly above about 13%, no sharp cut-off; inactive = mostly below about 14%; note: read at 38.3 µM for the half of the compounds with a filed dose
SARS PLP yeast = blocks SARS-CoV papain-like protease in a yeast assay | AID 485353 | S. cerevisiae expressing SARS-CoV PLpro, growth rescue | Potency, µM (series often up to 32.9 µM), most hits filed as activators | hit rate 0.19% among 330,000; note: nearly all actives have a fitted effect of over 55% in size
Each line names hits and unclear results; the compound was inactive in the other large screens; ! = not active in a repeat. Unless noted, calls come from the whole dose curve.

Cc1cc(NC(=O)COC(=O)C(Nc2ccc(C(F)(F)F)cc2Cl)C(C)C)no1 (centres undefined)	none
Cc1ccsc1C(=O)N1CCCC(CCC(=O)NCc2ccccc2F)C1 (centres undefined)	CHX counter 15
Nc1ccc(Oc2ccc3c(c2)C(=O)N(CC2CCCO2)C3=O)cc1 (centres undefined)	Shiga inhibitor 50.1, CHX counter 42.0
NC(N)=NS(=O)(=O)c1ccc(NC(=S)NC(=O)/C=C/c2ccco2)cc1	none
Oc1c(CN2CCCCC2)cc(COCc2ccccc2)c2cccnc12	CHX counter 17
C=CCSC(=C(C#N)C#N)c1cc2c([nH]1)CCCC2	CHX counter 24.9
CCOc1ccc(-c2csc3nc[nH]c(=O)c23)cc1	Shiga inhibitor 110, CHX counter 30
Cc1cc(C(=O)COC(=O)c2ccc(O)cc2)c(C)n1CC1CCCO1 (centres undefined)	Shiga inhibitor 107, CHX counter 59 (no result: NS1 function inh)
COc1cccc(OCC(=O)NNC(=O)C(=O)Nc2cccc(C)c2)c1	CHX counter 28
N=c1oc2cc(O)ccc2cc1C(=O)Nc1ccc(Br)cc1	Shiga inhibitor 41, CHX counter 29
Cc1cc(/C=N/Nc2ccc([N+](=O)[O-])cn2)c(C)n1-c1ccc(C(=O)O)cc1	none (no result: NS1 function inh)
FC(F)Oc1ccc(-c2csc(NNC3=NCCCCC3)n2)cc1	CHX counter 21.3 (no result: NS1 function inh)
Cc1ccc(NC(=O)/C(Cl)=C/c2ccccc2)cc1C	Shiga inhibitor 94.7, CHX counter 45.5
COc1ccc2nc(/N=C\N(C)C)sc2c1	none
CCC(C(=O)Nc1c2c(nn1C(C)(C)C)CS(=O)(=O)C2)c1ccccc1 (centres undefined)	none
COc1ccc(CC(=O)Nc2ccccc2C(=O)NCCc2ccccc2)cc1	Shiga inhibitor 48, CHX counter 30
Cc1ccc(Cc2nc(-c3ccncc3)no2)cc1	Shiga inhibitor 54 (no result: NS1 function inh)
CC(O)CN=c1cc(-c2ccccc2)oc2ccc(Cl)cc12 (centres undefined)	Shiga inhibitor 77, CHX counter 55
CCn1c(SC)nnc1-c1sc2cc(Cl)ccc2c1Cl	Shiga inhibitor 71, CHX counter 14
CCOc1ccc2nc(N3CCCC(C(=O)NCCCN4CCCCC4)C3)sc2c1 (centres undefined)	Shiga inhibitor 36, CHX counter 20, SARS PLP yeast inconclusive
CCOC(=O)CSc1ncnc2c1cnn2-c1ccccc1	none
COc1ccc(-c2cc(C3C4C=CCCC4(C)C(=O)N3Cc3ccccc3)ccc2F)cc1 (centres undefined)	none (no result: NS1 function inh, SARS PLP yeast)
CCOC(=O)C1CCCN(C(=O)c2[nH]c3ccc(OC)cc3c2C)C1 (centres undefined)	none
Cc1cc(NC(=O)Nc2cc(F)ccc2F)no1	CHX counter 9.2
CNC(=S)SCCOc1ccccc1	Shiga inhibitor 101, CHX counter 21
CC1CCN(C(=O)c2cc(-c3ccc(Cl)c(Cl)c3)on2)CC1	none
CC1=NN(C(N)=S)C(=O)C1N=Nc1cccc(Cl)c1C (centres undefined)	Shiga inhibitor 37, CHX counter 26
Cn1c(CO)nc2cc(N)ccc21	none
COCCNC(=O)c1cn(C)c2ccc(S(=O)(=O)N3CCCCC3)cc2c1=O	none
O=C(Cc1cccs1)N=Nc1c(O)[nH]c2ccccc12	Shiga inhibitor 85, CHX counter 56
Cc1cc(Cl)c(Cl)cc1S(=O)(=O)NCCCn1ccnc1	none
Cc1cccc(COc2ccc(/C=N/NC(=O)c3nnn(-c4nonc4N)c3COc3ccc(F)cc3)cc2)c1	CHX counter 16.5
Cc1cccc(C(=O)N/N=C/c2cc(Br)c(Br)o2)c1	Shiga inhibitor 32.6
C[C@@H](CO)NC(=O)c1ccc2c3n(nc2c1)-c1ccccc1CO3	CHX counter 17
Cn1c(=O)c2c(nc(CN3CCOCC3)n2CC(O)CO)n(C)c1=O (centres undefined)	none
O=C(COC(=O)C1CCN(S(=O)(=O)c2ccccc2)CC1)NCCc1ccccc1	none (no result: Shiga inhibitor, NS1 function inh, CHX counter)
Nc1c(C(=O)N2CCCC2)sc2nc(-c3ccccc3)ccc12	Shiga inhibitor 75.2, CHX counter 38.8
COc1ccc(/C=N/NC(=O)c2nc(-c3ccccc3)cc(-c3ccccc3)n2)cc1OC	none
CC(C)CNC(=O)c1ccc(NC(=O)c2cccs2)cc1	Shiga inhibitor 62, CHX counter 27
CC(NC(=O)c1ccco1)c1nc(-c2ccccc2Cl)no1 (centres undefined)	none
Cc1cccc2c1-c1sc(C(=O)N3CCc4ccccc4C3)cc1CO2	none
CCOC(=O)c1ccccc1NC(=O)CN(c1cccc(OC)c1)S(C)(=O)=O	none
C/C(=N\NC(=O)c1ccccc1O)c1cccs1	Shiga inhibitor 56, CHX counter 32
Cc1ccc2nc(SCC(=O)Nc3ccc4c(c3)OCCO4)[nH]c2c1	CHX counter 26
COC(=O)CCN(Cc1ccco1)S(=O)(=O)c1ccc(F)cc1Br	none (no result: NS1 function inh, SARS PLP yeast)
N#C/C(=C\c1ccccc1)c1ccccn1	Shiga inhibitor 91, CHX counter 31
COc1cc(C(=O)NCC2CCCO2)ccc1OCc1c(C)noc1C (centres undefined)	none
O=C(Nc1cccc(-c2nc3ccccc3s2)c1)c1cc(-n2cnnc2)ccc1Cl	CHX counter 30
Cc1ccc(S(=O)(=O)N[C@H](C(=O)N2CCC(C(=O)N[C@@H](CCC(N)=O)C(=O)O)CC2)C(C)C)cc1	none
COCC(=O)N(Cc1cc2ccc(C)c(C)c2n2nnnc12)C1CCCC1	none (no result: NS1 function inh)
COc1cc(C=C2C(=O)c3ccccc3C2=O)cc(OC)c1	none
CC(C)(C)OC(=O)NCCc1nnc(S(=O)(=O)Cc2ccc(Cl)cc2Cl)o1	CHX counter 19
Cc1ccccc1CCN1CCCC(CN(C)C(=O)C(=O)c2ccco2)C1 (centres undefined)	CHX counter 18
Cc1nc(S(=O)(=O)Nc2ccc3c(c2)OCCO3)cn1C	none
CC1CN=C(NCc2ccccc2)S1 (centres undefined)	CHX counter 16.3
Cc1cc(C)n(C(=O)c2cc3sccc3[nH]2)n1	Shiga inhibitor 64.1, CHX counter 30.0
N#Cc1c(-c2ccccc2)ccnc1N1CCOCC1	none
Cc1cc(C=C2C(=O)NC(=S)NC2=O)c(C)n1C1CCCC1	Shiga inhibitor 71, CHX counter 43 (no result: NS1 function inh)
Cc1ccc(C(=O)N/N=C\c2ccc[nH]2)cn1	CHX counter 18.6
CC(NC(=O)c1csc2ccccc12)C1CCCO1 (centres undefined)	Shiga inhibitor 63, CHX counter 32
Cc1ccc(C(C)C)cc1NC(=O)Nc1ccc([N+](=O)[O-])cc1	Shiga inhibitor 34
CC(C)Cn1c(SCC(=O)N2CCN(C(=O)c3ccco3)CC2)nc2ccccc2c1=O	none (no result: NS1 function inh)
Cc1cc(-c2nc(-c3ccc(C(C)(C)C)cc3)no2)no1	Shiga inhibitor 53, CHX counter 39
CCCN(CC1CCCO1)C(=O)c1cc(COc2ccc(F)cc2F)on1 (centres undefined)	none
Cc1[nH]c(=S)c(C#N)c(C)c1CCC#N	none
O=C(N/N=C/c1c(Cl)cccc1Cl)c1cccc(F)c1	SARS PLP yeast inconclusive
CCN1CCN(C(=O)c2cc3c(=O)n4ccccc4nc3s2)CC1	none
O=C(c1cc(COc2c(F)cccc2F)on1)N1CCC(c2ccccc2Cl)C1 (centres undefined)	Shiga inhibitor 82, CHX counter 51
CCOc1ccc(CNS(=O)(=O)c2c(C(=O)N3CCCC3)c(C)n(C)c2C)cc1OC	none
CCc1ccc(CN2CCN(C(=O)Cc3ccccc3)CC2)cc1	none
O=C(Nc1ccc2c(c1)OCCO2)C1CC(c2ccccc2Cl)=NO1 (centres undefined)	Shiga inhibitor 117, CHX counter 61

Screening results deposited in PubChem BioAssay by National Center for Advancing Translational Sciences (NCATS).
